# Results as given in the supplement of paper PMC6897291.
# Structures can show the parent of a compound that is named as a salt.
# Columns and labels:
# U-2932 [1] = assay: growth inhibition by drug alone (1 - RLU/untreated control) (fraction); higher = stronger inhibition; conditions: 177Lu-lilotomab satetraxetan 0 ug/ml
# Summary of the method: (§1)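 Growth inhibition was calculated from RealTime-Glo RLU against untreated no-drug wells. Values equal 1 − RLU/mean of 48 untreated no-drug wells per plate, read daily from day 3 after 1 h at 37°C. RIVA and U-2932 cells, with or without 18 h pretreatment by a radiolabelled anti-CD37 antibody conjugate (~600 MBq/mg; 0.5 µg/ml RIVA, 1 µg/ml U-2932), were washed and plated at 3,000 cells/well on compound-printed plates at 10/100 nM (RIVA) or 10/1,000 nM (U-2932).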
# U-2932 [2] = assay: growth inhibition by drug plus 177Lu-lilotomab satetraxetan (1 - RLU/untreated control) (fraction); higher = stronger inhibition; conditions: 177Lu-lilotomab satetraxetan 1 ug/ml
# Summary of the method: as §1
# RIVA [3] = assay: as above; conditions: 177Lu-lilotomab satetraxetan 0.5 ug/ml
# Summary of the method: as §1
# RIVA [4] = assay: growth inhibition by drug alone (1 - RLU/untreated control) (fraction); higher = stronger inhibition; conditions: 177Lu-lilotomab satetraxetan 0 ug/ml
# Summary of the method: as §1
SMILES,"growth inhibition by drug alone (U-2932 [1]; 10 nM, time (day): 3)","growth inhibition by drug alone (U-2932 [1]; 10 nM, time (day): 4)","growth inhibition by drug alone (U-2932 [1]; 10 nM, time (day): 5)","growth inhibition by drug alone (U-2932 [1]; 10 nM, time (day): 6)","growth inhibition by drug alone (U-2932 [1]; 1000 nM, time (day): 3)","growth inhibition by drug alone (U-2932 [1]; 1000 nM, time (day): 4)","growth inhibition by drug alone (U-2932 [1]; 1000 nM, time (day): 5)","growth inhibition by drug alone (U-2932 [1]; 1000 nM, time (day): 6)","growth inhibition by drug plus 177Lu-lilotomab satetraxetan (U-2932 [2]; 10 nM, time (day): 3)","growth inhibition by drug plus 177Lu-lilotomab satetraxetan (U-2932 [2]; 10 nM, time (day): 4)","growth inhibition by drug plus 177Lu-lilotomab satetraxetan (U-2932 [2]; 10 nM, time (day): 5)","growth inhibition by drug plus 177Lu-lilotomab satetraxetan (U-2932 [2]; 10 nM, time (day): 6)","growth inhibition by drug plus 177Lu-lilotomab satetraxetan (U-2932 [2]; 1000 nM, time (day): 3)","growth inhibition by drug plus 177Lu-lilotomab satetraxetan (U-2932 [2]; 1000 nM, time (day): 4)","growth inhibition by drug plus 177Lu-lilotomab satetraxetan (U-2932 [2]; 1000 nM, time (day): 5)","growth inhibition by drug plus 177Lu-lilotomab satetraxetan (U-2932 [2]; 1000 nM, time (day): 6)","growth inhibition by drug plus 177Lu-lilotomab satetraxetan (RIVA [3]; 10 nM, time (day): 3)","growth inhibition by drug plus 177Lu-lilotomab satetraxetan (RIVA [3]; 10 nM, time (day): 4)","growth inhibition by drug plus 177Lu-lilotomab satetraxetan (RIVA [3]; 10 nM, time (day): 5)","growth inhibition by drug plus 177Lu-lilotomab satetraxetan (RIVA [3]; 10 nM, time (day): 6)","growth inhibition by drug plus 177Lu-lilotomab satetraxetan (RIVA [3]; 100 nM, time (day): 3)","growth inhibition by drug plus 177Lu-lilotomab satetraxetan (RIVA [3]; 100 nM, time (day): 4)","growth inhibition by drug plus 177Lu-lilotomab satetraxetan (RIVA [3]; 100 nM, time (day): 5)","growth inhibition by drug plus 177Lu-lilotomab satetraxetan (RIVA [3]; 100 nM, time (day): 6)","growth inhibition by drug alone (RIVA [4]; 10 nM, time (day): 3)","growth inhibition by drug alone (RIVA [4]; 10 nM, time (day): 4)","growth inhibition by drug alone (RIVA [4]; 10 nM, time (day): 5)","growth inhibition by drug alone (RIVA [4]; 10 nM, time (day): 6)","growth inhibition by drug alone (RIVA [4]; 100 nM, time (day): 3)","growth inhibition by drug alone (RIVA [4]; 100 nM, time (day): 4)","growth inhibition by drug alone (RIVA [4]; 100 nM, time (day): 5)","growth inhibition by drug alone (RIVA [4]; 100 nM, time (day): 6)"
Nc1ncn([C@H]2C[C@H](O)[C@@H](CO)O2)c(=O)n1 [Decitabine],0.1,0.0737,-0.0105,-0.0724,-0.215,0.144,0.37,0.544,0.0943,0.11,0.126,0.167,0.13,0.49,0.632,0.753,0.474,0.558,0.569,0.567,0.496,0.556,0.566,0.53,,,,,,,,
CC[C@@H]1/C=C(\C)C[C@H](C)C[C@H](OC)[C@H]2O[C@@](O)(C(=O)C(=O)N3CCCC[C@H]3C(=O)O[C@H](/C(C)=C/[C@@H]3CC[C@H](Cl)[C@H](OC)C3)[C@H](C)[C@@H](O)CC1=O)[C@H](C)C[C@@H]2OC [Pimecrolimus],0.214,0.249,0.272,0.287,0.139,0.29,0.361,0.431,0.198,0.242,0.304,0.352,0.12,0.321,0.373,0.447,0.545,0.621,0.662,0.701,0.634,0.675,0.716,0.743,,,,,,,,
CCCCc1nc2cc(/C=C/C(=O)NO)ccc2n1CCN(CC)CC [SB939 (Pracinostat)],0.0917,0.0424,-0.0359,-0.128,0.935,0.941,0.959,0.973,0.0531,0.113,0.137,0.186,0.95,0.96,0.973,0.982,0.656,0.663,0.693,0.699,0.817,0.85,0.868,0.876,,,,,,,,
C=CCn1c(=O)c2cnc(Nc3ccc(N4CCN(C)CC4)cc3)nc2n1-c1cccc(C(C)(C)O)n1,0.112,0.069,-0.0363,-0.19,0.86,0.895,0.914,0.936,-0.0165,0.0521,0.116,0.141,0.884,0.926,0.954,0.971,0.447,0.527,0.532,0.552,-0.0318,0.133,0.152,0.222,,,,,,,,
C=CC(=O)Nc1cccc(Oc2nc(Nc3ccc(N4CCN(C)CC4)cc3OC)ncc2Cl)c1,-0.0921,-0.0614,-0.0383,0.12,0.122,0.0694,0.0278,0.0218,-0.102,-0.073,-0.0211,0.138,0.163,0.104,0.0972,0.216,0.397,0.494,0.517,0.516,0.215,0.265,0.299,0.321,,,,,,,,
CC(C=CC(=O)NO)=CC(C)C(=O)c1ccc(N(C)C)cc1 (configuration not stated) [Trichostatin A (TSA)],0.0657,0.0558,0.00424,-0.0676,0.98,0.983,0.983,0.983,0.0166,0.0461,0.0335,0.0848,0.981,0.983,0.984,0.984,0.467,0.537,0.547,0.561,0.854,0.798,0.783,0.763,0.0108,-0.0626,-0.0672,-0.162,0.651,0.317,0.223,0.132
COC(=O)Nc1ccc(-c2nc(N3CCOCC3)c3cnn(C4CCN(C(=O)OC)CC4)c3n2)cc1,0.122,0.107,0.0346,-0.00417,0.454,0.381,0.375,0.388,0.113,0.147,0.233,0.252,0.395,0.315,0.348,0.433,0.624,0.663,0.677,0.664,0.468,0.537,0.55,0.563,,,,,,,,
CCc1ccc(CCOc2ccc(CC3SC(=O)NC3=O)cc2)nc1 (configuration not stated) [Pioglitazone (Actos)],-0.11,-0.125,-0.103,-0.0806,-0.0965,-0.0693,-0.0516,0.0915,-0.113,-0.0372,0.0193,0.114,-0.102,-0.0405,0.0194,0.192,0.53,0.578,0.604,0.598,0.416,0.476,0.498,0.506,-0.15,-0.212,-0.202,-0.191,-0.391,-0.381,-0.369,-0.359
Cn1cnc2c(F)c(Nc3ccc(Br)cc3Cl)c(C(=O)NOCCO)cc21 [AZD6244 (Selumetinib)],0.124,0.0689,-0.0711,0.0468,0.116,0.112,-0.011,0.127,-0.00544,0.0596,0.0509,0.056,0.15,0.192,0.203,0.285,0.452,0.491,0.497,0.504,0.277,0.359,0.316,0.307,,,,,,,,
Nc1nc(F)nc2c1ncn2[C@@H]1O[C@H](CO)[C@@H](O)[C@@H]1O [Fludarabine (Fludara)],0.0811,0.031,-0.102,-0.129,0.0221,0.000892,-0.0649,-0.0258,0.0486,0.0769,0.126,0.16,0.00481,0.105,0.131,0.185,0.546,0.58,0.591,0.585,0.504,0.553,0.573,0.585,0.0792,0.0421,0.0106,-0.266,-0.264,-0.213,-0.187,-0.228
CCN(CC)C(=S)SSC(=S)N(CC)CC [Disulfiram (Antabuse)],0.0412,0.0424,-0.018,-0.236,0.981,0.982,0.981,0.981,0.000112,0.0295,0.0516,0.0837,0.981,0.983,0.982,0.983,0.402,0.529,0.548,0.549,0.209,0.379,0.394,0.386,,,,,,,,
Cc1[nH]c(/C=C2\C(=O)Nc3ccc(S(=O)(=O)Cc4c(Cl)cccc4Cl)cc32)c(C)c1C(=O)N1CCC[C@@H]1CN1CCCC1,-0.0448,-0.0348,-0.136,-0.363,-0.15,-0.0937,-0.118,-0.0292,-0.098,-0.0543,-0.04,0.0103,-0.291,-0.156,-0.125,-0.00631,0.279,0.438,0.464,0.487,0.246,0.384,0.381,0.376,,,,,,,,
"CC[C@H](CO)Nc1nc(NCc2ccccc2)c2ncn(C(C)C)c2n1 [Roscovitine (Seliciclib, CYC202)]",0.0612,0.034,-0.0433,-0.134,-0.0928,-0.0155,-0.074,-0.195,0.0443,0.0516,0.0573,0.114,-0.105,0.0161,-0.0091,-0.013,0.429,0.539,0.544,0.554,0.49,0.54,0.55,0.531,0.0751,0.0434,0.0188,-0.143,-0.0194,-0.0523,-0.0745,-0.157
CCN(CC)CCCC(C)Nc1nc(C)cc(Nc2ccc3nc(C)cc(N)c3c2)n1 (configuration not stated),0.0927,0.0716,-0.114,-0.134,0.0662,0.0733,-0.022,-0.107,0.0413,0.106,0.161,0.181,0.092,0.11,0.165,0.255,0.572,0.606,0.627,0.625,0.489,0.538,0.548,0.545,,,,,,,,
Nc1nc(Cl)nc2c1ncn2[C@@H]1O[C@H](CO)[C@@H](O)[C@@H]1F [Clofarabine],0.0673,0.0292,-0.0979,-0.0594,0.929,0.958,0.972,0.979,0.00886,0.0897,0.102,0.0953,0.925,0.961,0.977,0.985,0.51,0.568,0.575,0.586,0.872,0.923,0.943,0.959,-0.085,-0.0539,-0.15,-0.383,0.384,0.685,0.781,0.827
CCCC(=O)[O-].[Na+] [Sodium butyrate],-0.0432,-0.057,-0.0778,-0.0762,-0.0747,-0.0522,-0.0783,-0.149,-0.0586,-0.0574,-0.0479,-0.015,-0.0238,0.0387,0.0442,0.139,0.36,0.484,0.502,0.51,0.431,0.486,0.506,0.493,,,,,,,,
COc1cc2ncnc(Nc3ccc(Oc4ccccc4)cc3)c2cc1OC,0.0897,0.0909,0.0445,-0.0326,0.038,0.0615,0.0344,0.0553,0.0456,0.0896,0.111,0.169,-0.11,0.0137,0.0447,0.175,0.521,0.598,0.605,0.616,0.526,0.567,0.556,0.521,,,,,,,,
O=C(O)c1ccc(-c2c[nH]c3ncc(-c4ccccc4)cc23)cc1C1CCCC1,0.092,0.0154,-0.12,-0.193,-0.0285,-0.0484,-0.0534,0.0115,-0.00975,0.0274,-0.00811,0.0111,0.129,0.173,0.227,0.339,0.472,0.539,0.552,0.565,0.343,0.471,0.488,0.51,,,,,,,,
COC1=CC(c2cc3ccccc3[nH]2)=N/C1=C\c1[nH]c(C)cc1C [Obatoclax mesylate (GX15-070)],0.114,0.0688,-0.0597,-0.127,0.123,0.0924,0.0457,-0.0101,0.00229,0.0671,0.129,0.144,0.143,0.163,0.242,0.343,0.479,0.58,0.604,0.618,0.201,0.411,,,0.00951,0.024,-0.054,-0.371,-0.444,-0.248,-0.309,-0.6
